Measured values as given in PubChem BioAssay AID651661 (Broad Institute, 2012).
Screen size: about 350,000 compounds; about 2,300 (0.66%) were called active. Only a selection was taken, and actives are over-represented in it overall. Values without a mark were called inactive.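 How the source made its calls: active means mean inhibition of at least 50% after viability correction, with every replicate also passing that limit; inconclusive means mean reaches 50% but only one of two replicates passes; inactive means the rest.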

experiment: EWS/Fli-driven NR0B1 reporter inhibitors, primary screen, A673 cells, NR0B1 luciferase, luminescence, MLPCN library (AID 651661); details: viability-normalised, at 12.6 µM, active compounds read high;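 further: firefly luciferase signal divided by Alamar Blue viability fluorescence both relative to DMSO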

SMILES	inhibition
C[C@@H](NC(=O)C[C@H]1C[C@@H]2c3cc(NC(=O)c4ccc5c(c4)OCO5)ccc3O[C@@H]2[C@@H](CO)O1)c1ccccc1	2.79%
CCOC(=O)c1c(C)[nH]c2c1-c1ccccc1C(=O)C2=O	75.3% (active)
CC(C)NC(=O)N(C)C[C@@H]1Oc2ncc(C#Cc3ccncc3)cc2C(=O)N([C@@H](C)CO)C[C@@H]1C	-7.78%
CN(C)c1ccc2c(c1)[C@@H]1C[C@@H](CC(=O)NCc3ccccn3)O[C@H](CO)[C@@H]1O2	-4.51%
CCn1c(C(O)c2cc(OC)ccc2OC)nc2ccccc21 (stereo not given)	-24.1%
Cc1ccc(S(=O)(=O)Nc2ccc3c(c2)C(=O)N([C@@H](C)CO)C[C@@H](C)[C@@H](CN(C)Cc2ccc(C(=O)Nc4ccccc4N)cc2)O3)cc1	51.7% (active)
O=C(C[C@@H]1CC[C@H](NC(=O)C2CC2)[C@H](CO)O1)NCc1ccccc1Cl	-4.63%
Cn1cnc(S(=O)(=O)N2CC[C@@H]3[C@H]2c2cc(C#Cc4cccc(F)c4)ccc2N[C@@H]3CO)c1	0.925%
Cc1noc(C)c1NC(=O)N(C)C[C@@H]1Oc2ccc(NC(=O)CCN3CCOCC3)cc2CC(=O)N([C@H](C)CO)C[C@@H]1C	-3.43%
CN1CCN(CCCNC(=O)c2ccc(/C=C3\Oc4ccccc4N(Cc4ccc(Cl)cc4)C3=O)cc2)CC1	62.2% (active)
CCS(=O)(=O)N1[C@H](CO)[C@@H](c2ccccc2)C12CN(C(=O)c1ccccc1F)C2	8.71%
C[C@H](CO)N1C[C@H](C)[C@@H](CN(C)CC2CC2)OCCCC[C@H](C)Oc2ccc(NC(=O)Cc3ccccc3)cc2C1=O	32%
CNC(=O)C[C@H]1CC[C@H]2[C@H](COc3ccc(NC(=O)Nc4cccc(C)c4)cc3C(=O)N2C)O1	-11.4%
CC(C)CNC(=S)Nc1ccc(F)cc1	86.6% (active)
O=C(O)C(=Cc1ccc([N+](=O)[O-])cc1)CCc1ccccc1	5.5%
C[C@H]1CCCCO[C@H](CN(C)CC2CCCCC2)[C@@H](C)CN([C@@H](C)CO)C(=O)c2cc(NS(=O)(=O)c3ccc(Cl)cc3)ccc2O1	61.5% (active)
S=C(c1ccc(-c2ccccc2)o1)N1CCCCC1	-59.7%
CN1c2ccc(-c3cccc(F)c3)cc2[C@H]2[C@H](CCN2C(=O)c2cccc(F)c2)[C@H]1CO	-3.71%
CC(C)OC(=O)c1ccc(NCc2cc(O)ccc2O)cc1Cl	59.4% (active)
COc1cc(SC)ccc1C(=O)Nc1nc(C)cs1	76.2% (active)
CCS(=O)(=O)Nc1ccc2c(c1)C(=O)N(C)[C@H]1CC[C@H](CC(=O)Nc3ccccc3)O[C@@H]1CO2	-5.08%
Cc1csc(NC(=O)c2ccc(-c3ccc(Cl)cc3Cl)o2)n1	-14%

SMILES	inhibition
CC(C)NC(=O)N1[C@@H]2CN(C(=O)C3CCCCC3)c3ccccc3[C@@H]2[C@@H]1CO	1.34%
CCOc1ccc(CCN2C(=O)c3cccnc3C2=O)cc1OCC	9.92%
C[C@@H]1CN([C@H](C)CO)C(=O)c2cc(NC(=O)Nc3ccc(C(F)(F)F)cc3)ccc2O[C@@H](C)CCCCO[C@@H]1CN(C)Cc1ccc(C(F)(F)F)cc1	-13.8%
N#C[C@@H]1[C@H](c2ccc(-c3cccnc3)cc2)[C@H](CO)N1C(=O)C1CC1	-1.35%
CN(CC(=O)NCc1ccc2c(c1)OCO2)CC(=O)Nc1ccc(F)c(F)c1F	3.77%
Cc1cc(C)cc(NS(=O)(=O)Cc2ccccc2)c1	-2.06%
C[C@@H]1CN([C@H](C)CO)C(=O)c2cccc(NC(=O)Nc3ccccc3)c2O[C@@H]1CN(C)C(=O)NC1CCCCC1	4.76%
Cc1noc(C)c1NC(=O)Nc1ccc2c(c1)CC(=O)N([C@H](C)CO)C[C@@H](C)[C@@H](CN(C)Cc1ccncc1)O2	-1.93%
C[C@H](CO)N1C[C@H](C)[C@@H](CN(C)C(=O)C2CCCCC2)OCCCC[C@H](C)Oc2ccc(N(C)C)cc2C1=O	-2.95%
C[C@H]1CN([C@@H](C)CO)S(=O)(=O)c2ccc(C3=CCCCC3)cc2O[C@@H]1CN(C)Cc1ccccc1	23.9%
C[C@@H]1CN([C@@H](C)CO)S(=O)(=O)c2ccc(C#Cc3ccccc3)cc2O[C@@H]1CN(C)C(=O)Nc1ccccc1	11%
CCCC(=O)N1CC2(C1)CN(C(=O)COC)[C@@H](CO)c1c2c2ccc(OC)cc2n1C	23.9%
COc1ccc(-c2nc(-c3ccccc3)no2)c(OC)c1	77.6% (active)
COc1cccc(S(=O)(=O)N2C[C@@H](O)COC[C@@H]3O[C@H](CC(=O)N4CCN(C)CC4)CC[C@H]32)c1	2.56%
N#C[C@@H]1[C@H](c2ccccc2-c2ccccc2F)[C@@H](CO)N1C(=O)c1ccccn1	31.4%
Cc1cccc(CNS(=O)(=O)c2ccc(-c3cnc(C4CC4)o3)cc2)c1	-1.32%
Cc1ccc2nc(-c3ccc(Br)cc3)cn2c1	71.9% (active)
C[C@@H]1CN([C@H](C)CO)C(=O)Cc2cc(NC(=O)CCCCCC(=O)Nc3ccccc3N)ccc2O[C@H]1CN(C)S(=O)(=O)c1ccc(F)cc1	-11%
O=C(C1CCCC1)N1CC(=O)N2[C@H](CO)[C@H](c3ccc(Br)cc3)[C@H]2C1	-4.8%
C[C@H]1CN([C@@H](C)CO)C(=O)c2cccc(NC(=O)Nc3ccc(C(F)(F)F)cc3)c2O[C@H]1CN(C)C(=O)NC1CCCCC1	56.1% (active)
C[C@H](CO)N1C[C@H](C)[C@H](CN(C)C(=O)NC2CCCCC2)Oc2ccc(NC(=O)CCCN(C)C)cc2CC1=O	-7.51%
C[C@H](CO)N1C[C@H](C)[C@H](CN(C)CC2CCCCC2)Oc2ccc(NC(=O)CCCCCC(=O)Nc3ccccc3N)cc2CC1=O	51.8% (active)

SMILES	inhibition
CC(C)C#Cc1ccc([C@H]2[C@@H](C#N)N(C(=O)CN(C)C)[C@H]2CO)cc1	2.38%
C[C@@H]1CCCCO[C@H](CN(C)CC2CCCCC2)[C@H](C)CN([C@H](C)CO)C(=O)c2cc(NC(=O)Nc3ccc(F)cc3)ccc2O1	-1.9%
COc1cc(/C=C(/NC(=O)c2ccc(Cl)cc2Cl)C(=O)O)cc(OC)c1OC	11.1%
COc1cccc(NC(=O)C[C@H]2CC[C@@H]3[C@H](COc4ccc(NC(C)=O)cc4C(=O)N3C)O2)c1	-0.492%
Brc1ccc2ncnc(NCc3cccnc3)c2c1	-8.78%
CC(NC(=S)Nc1ccc(OC(F)F)cc1)c1ccc(F)cc1 (stereo not given)	0.035%
C=CCn1c(C)cc(C2=NNC(=NCC)SC2)c1C	91.7% (active)
CC(OC(=O)c1ccc(Cl)cc1O)C(=O)NCCC1=CCCCC1 (stereo not given)	1.44%
C[C@@H]1CN([C@H](C)CO)C(=O)Cc2cc(NC(=O)C3CCCCC3)ccc2O[C@H]1CN(C)S(=O)(=O)c1ccc(Cl)cc1	4.11%
CO[C@@H]1CN(C)C(=O)c2cc(NC(=O)c3ccc(F)cc3)ccc2OC[C@H](C)N(C(=O)CN(C)C)C[C@H]1C	1.32%
C[C@H](CO)N1C[C@H](C)[C@@H](CN(C)Cc2ccc(-c3ccccc3)cc2)Oc2ccc(NC(=O)CCC(F)(F)F)cc2CC1=O	72.1% (active)
C[C@@H]1CN([C@H](C)CO)C(=O)c2cc(C#Cc3cccc(F)c3)cnc2O[C@H]1CN(C)Cc1ccccn1	6.4%
O=C(Nc1ccc(F)cc1)c1ccc(S(=O)(=O)NCc2cccnc2)cc1	14.9%
COc1ccc(S(=O)(=O)N2CCCCN3[C@H](C2)[C@H](c2ccc(C4=CCCC4)cc2)[C@@H]3CO)cc1	-9.53%
CCS(=O)(=O)N1CC2(C1)CN(S(=O)(=O)c1ccccc1)[C@H](CO)c1c2c2ccc(OC)cc2n1C	-5.22%
CC(C)NC(=O)Nc1ccc2c(c1)C(=O)N([C@@H](C)CO)C[C@H](C)[C@H](CN(C)C(=O)c1ccccc1)OCCCC[C@@H](C)O2	5.19%
O=C(C[C@@H]1C[C@H]2c3cc(NC(=O)C4CCOCC4)ccc3O[C@H]2[C@@H](CO)O1)NCCN1CCCCC1	-1.07%
O=C(C[C@@H]1CC[C@H]2[C@@H](COC[C@H](O)CN2Cc2ccc(F)cc2)O1)N1CCc2ccccc2C1	2.81%
C[C@@H]1CN([C@@H](C)CO)C(=O)Cc2cc(NC(=O)C3CCCCC3)ccc2O[C@@H]1CN(C)Cc1ccc(C(=O)Nc2ccccc2N)cc1	12.7%
C[C@H](CO)N1C[C@H](C)[C@@H](CN(C)CC2CC2)Oc2ccc(NS(=O)(=O)c3cn(C)cn3)cc2CC1=O	-13.9%
CCn1c(SCC(=O)Nc2ccc3c(c2)OCCO3)nnc1-c1ccncc1	4.78%
